PubChem BioAssay (NCI)
Where “and” joins values, the source holds several entries; their conditions need not be identical. Identical values can stand only once. Compounds without any hit were thinned out: in the full panel of roughly 83,000, 20% have a hit.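 Step 1: grow cells in 96-well plates. Step 2: add test compound at a single concentration. Step 3: incubate 48 h. Step 4: record percent growth.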 Calls of active or inactive are those of the source. The calls were made as follows: active = growth percent below 10; inactive = the rest.

test system: MDA-MB-468 breast; test: NCI-60 one-dose screen, 48 h (100 = growth as untreated, 0 = no growth, -100 = all killed); conditions: 10 µM unless noted

Row | Structure (SMILES) | growth
1 | Cc1nc(-c2ccc(Cl)cc2)ccc1NC(=O)Nc1cccc(C(F)(F)F)c1 | 98.5% (inactive)
2 | Cc1ccc(S(=O)(=O)Oc2ccc(Br)cc2Br)cc1 | 23.7% (inactive)
3 | O=C(Nc1ccc(F)cc1)c1ccc(C(=O)Nc2ccc(F)cc2)cc1 | 99.7% (inactive)
4 | CC(C)C1=C[C@@]23CC[C@@H]4[C@](C)(CCC[C@@]4(C)C(=O)N4CCCNCC4)[C@H]2C[C@@H]1[C@H]1C(=O)CCC(=O)[C@H]13 | 101% (inactive)
5 | COc1cc2ncnc(Nc3ccc(F)c(Cl)c3)c2cc1OCC(=O)N1CCOCC1 | -15.9% (active)
6 | CC1=C(C)C(=O)C(Nc2cccc(C(=O)OC(C)(C)C)c2)=C(Br)C1=O | -54% (active)
7 | CCCCC1=C(Br)C(=O)c2nc(C)ccc2C1=O | 92.6% (inactive)
8 | CCc1ccc(Oc2c(-c3ccc(OCc4ccc(Cl)cc4)cc3O)n[nH]c2C(F)(F)F)cc1 | 13.1% (inactive)
9 | COc1cc(Cl)cc(-c2nn(-c3cccc(NC(=O)Nc4ccc(Cl)c(C(F)(F)F)c4)c3)cc2-c2ccncc2)c1 | -14.4% (active)
10 | N#CSCc1ccc(Cl)c(CSC#N)c1 | 51.5% (inactive)
11 | C=CCC(OC(C)=O)c1ccc(OC)c(OC)c1 (stereo not given) | 125% (inactive)
12 | Cc1cc(NCc2cc(Nc3ccnc4cc(Cl)ccc34)ccc2F)nc(Cl)n1 | -3.4% (active)
13 | CCc1n(Cc2ccc3ccccc3c2)c2ccccc2[n+]1Cc1ccc2ccccc2c1 | 5.98% (active)
14 | O=C(Nc1ccccc1O)c1ccc(Oc2cccc(C(=O)Nc3ccccc3O)c2)cc1 | -27.2% (active)
15 | COc1ccc(-c2cn[nH]c2-c2cc(OC)c(OC)c(OC)c2)cc1OCc1ccccc1 | -5.94% (active)
16 | Cc1cc(Nc2ccc(OCc3ccccc3)cc2)nc2cc(O)ccc12 | 6.48% (active)
17 | COc1ccc(S(=O)(=O)NCCNc2nccc(-c3c(-c4cccc([N+](=O)[O-])c4)nc4sccn34)n2)cc1 | 69.7% (inactive)
18 | Clc1ccc(-c2cc(-c3ccccc3)nc(NCCNc3ccnc4cc(Cl)ccc34)n2)cc1 | -79.6% (active)
19 | O=C(Nc1cc(-c2ccccc2)[nH]n1)c1ccc(Cl)cc1 | 73% (inactive)
20 | CCCc1nn2c(CCC(=O)c3nc4ccc([N+](=O)[O-])cc4[nH]3)nnc2s1 | 114% (inactive)

Row | Structure (SMILES) | growth
21 | CCC(O)c1ccccc1 (stereo not given) | 108% (inactive) and 97.6% (inactive)
22 | Cc1cccc(/C=C2\N=C(c3ccccc3)N(c3ccc(S(N)(=O)=O)cc3)C2=O)c1 | 99.2% (inactive)
23 | C[C@]12CC[C@@H]3c4cc(OC(F)F)c(OS(N)(=O)=O)cc4CC[C@H]3[C@@H]1CC[C@@H]2OS(N)(=O)=O | 11.9% (inactive)
24 | Cc1ccc(S(=O)(=O)Nc2sccc2-c2nc(-c3ccccc3)no2)cc1 | 97.7% (inactive)
25 | C/C(Cc1ccc(Cl)cc1)=C(/c1ccc(Cl)cc1)c1ccc(OCCN(C)C)cc1 | 17.2% (inactive)
26 | O=CN1N=C(c2ccc(Nc3ccnc4cc(Cl)ccc34)cc2)CC1c1ccc(Cl)cc1 (stereo not given) | -0.669% (active)
27 | N#Cc1ccc(-c2ccc(COc3ccc(CC4SC(=O)NC4=O)cc3)cc2)cc1 (stereo not given) | 5.4% (active)
28 | C=C1C(=O)O[C@H]2[C@H](O)[C@@H](C)CCC/C(C)=C/CC[C@@]3(C)O[C@@H]3C[C@@H]12 | 61.4% (inactive)
29 | CC(=O)Nc1ccccc1-c1n[nH]c(=O)[nH]c1=O | 102% (inactive)
30 | CCCNC(=O)Oc1ccc(/C(=C(/C)Cc2ccc(OC)cc2)c2ccc(OCCN3CCCCC3)cc2)cc1 | 79.6% (inactive)
31 | COc1cc(-c2nn(-c3ccc(NC(=O)NCCNS(=O)(=O)c4ccc(F)cc4)cc3)cc2-c2ccncc2)ccc1Cl | -27% (active)
32 | Fc1ccc(Nc2nc(Nc3ccc(-c4nc5ccccc5[nH]4)cc3)nc(N3CCCC3)n2)cc1 | 83.6% (inactive)
33 | Cc1cc(F)ccc1S(=O)(=O)Nc1cc(-c2c(O)ccc3ccccc23)c(O)c2ccccc12 | -1.51% (active)
34 | CCCCCCCCNC(C)C(O)c1ccc(SC(C)C)cc1 (stereo not given) | 17.6% (inactive)
35 | COCCn1cc(-c2nc(-c3c[nH]c4ncccc34)cs2)c2ccccc21 | -7.09% (active)
36 | CCCCCCCCCCCCC1C/C=C\CCCC(=O)O1 (stereo not given) | 127% (inactive)
37 | NS(=O)(=O)c1ccc(CCn2c(-c3ccc(C(=O)O)cc3)nc(-c3ccccc3)c2-c2ccccc2)cc1 | 112% (inactive)
38 | Cc1c(C(N)=O)sc2c1c(=O)n(Cc1ccccc1)c1nnc(SCC(=O)Nc3ccc(Cl)cc3)n21 | 39.6% (inactive)
39 | Nc1[nH]c(=S)nc2oc(-c3ccccc3)c(-c3ccccc3)c12 | 98.8% (inactive)
40 | CNc1nc2c(s1)C(c1cccc(F)c1)CC(=O)N2 (stereo not given) | 98% (inactive)
